A selection: hits, their analogues and other compounds. The true share with any hit is near 19%.
IL1B secr inh – inflammasome signaling inhibition, IL-1 beta readout; THP-1 LPS/ATP IL-1B secretion, AlphaLISA, 16 h; stronger effect = lower value; activity change, % at 57.5 µM; 360,000 tested, 4.7% active; in the data active = activity change below about -50%; inconclusive = mostly about -30% to -49%
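THP-1 cells pretreated 1 hr with compounds (up to 57.5 uM final), then stimulated with LPS (250 ng/mL final) plus ATP (1.25 mM final); secreted IL-1B measured by AlphaLISA after 16 hr, decreased signal indicating inhibition.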
HT1080 IDH1KD tx – toxicity to HT-1080 IDH1 knockdown cells (counter line). HT-1080 IDH1 knockdown viability, ATP luminescence, 48 h. Potency, µM (series often up to 46.1 µM), for inactives: top-dose activity, negative = toxicity, usual class: cytotoxic. 360,000 tested, 2% active;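 note: potency is the fitted concentration of half-maximal effect; 0% = DMSO wells and -100% = cell-free medium wells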
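% activity derives from luminescence (CellTiter-Glo), normalised to DMSO and no-cell wells. HT-1080-IDH1KD cells, 750/well, had 48 h compound exposure at 37 °C.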
TDP1 cell CPT – DT40-hTDP1 cell growth loss with CPT. chicken DT40 Tdp1-/-;hTDP1 cells + 20 nM CPT, ATP luminescence, 48 h. Potency, µM (titrated, usually from 46.2 µM), inactives show at the highest dose activity change, negative = growth inhibition, usual class: inhibitors. 420,000 tested, 12% active. AID 686979; note: potency is the fitted concentration of half-maximal effect; nearly all actives have a fitted effect of over 55% in size
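Cell growth measured by CellTiter-Glo luminescence after a minimum 48 h, 37 C compound exposure with 20 nM CPT in Tdp1-knockout DT40 cells stably expressing hTDP1, seeded 400/well; qHTS titration format.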
HT1080-NT tox – kills 2HG-producing HT-1080-NT fibrosarcoma cells | HT-1080-NT fibrosarcoma viability, CellTiter-Glo ATP luminescence, 48 h | Potency, µM (series often up to 46.1 µM), for the others: top-dose activity, negative = less viability, actives largely listed as cytotoxic | 360,000 tested, 1.6% active | AID 686970;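 note: NT is the 2HG producing partner of a matched IDH1 knockdown line; potency is the fitted concentration of half-maximal effect; 0% = DMSO-treated cells and -100% = media-only wells without cells; nearly all actives have a fitted effect of over 55% in size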
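Compounds were tested in concentration-response format on HT-1080-NT cells for 48 hours at 37 degrees C. Cell viability came from CellTiter-Glo luminescence; curves were classified by r2, response magnitude and activity.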
DT40 TDP1 no CPT – qHTS for Inhibitors of human tyrosyl-DNA phosphodiesterase 1 (TDP1): qHTS in cells in absence of CPT; Potency, µM (top dose mostly 46.2 µM), for the others: top-dose activity change, negative = growth inhibition, hits mostly inhibitors; AID 686978, 2013; 420,000 tested, 15% active; DT40 Tdp1-/- hTDP1 cells, no CPT, ATP luminescence, 48 h; note: potency is the fitted concentration of half-maximal effect; nearly all actives have a fitted effect of over 55% in size
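Seeded 400 DT40-hTDP1 cells/well (vehicle DMSO, no 20 nM CPT); pinned compounds; ≥48 hr at 37 °C; CellTiter-Glo luminescence as viability measure.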
Starred values were filed as active, the others as inactive; ? = inconclusive; . = no result given; ! = not confirmed by another sample. Unless noted, calls come from the whole dose curve; as a rule, active = well fitted curve in the direction sought with a large enough effect; inconclusive = small, poorly fitted or top-dose-only effect, or another doubt; inactive = no such curve, though single readings can be large; an effect the other way counts as inactive or inconclusive. Unless noted, % is set by controls: 0 for no effect and ±100 for the full control effect.

SMILES	IL1B secr inh	HT1080 IDH1KD tx	TDP1 cell CPT	HT1080-NT tox	DT40 TDP1 no CPT
O=C(COc1ccc([N+](=O)[O-])cc1)N1CCN(c2nnc(-c3ccccc3)c3ccccc23)CC1	10.4	19.1%	20.6µM*	-4.3%	8.2µM*
CN(C)CCN(C)Cc1ccccc1Sc1cccc2ccccc12	-105.0*	?	9.2µM*	?	8.2µM*
Nc1sc(Cc2ccccc2)cc1C(=O)c1c(-c2ccccc2)[nH]c2ccccc12	-11.6	4.61µM*	3.66µM*	7.31µM*	4.61µM*
Cc1cc(C)c(NC(=O)CNC(=O)COC(=O)C2=COCCO2)c(C)c1	16.2	8.9%	4.2%	9.6%	-12.1%
Cc1cccc(N2CCN(C(=O)CCc3nc4ccccc4c(=O)[nH]3)CC2)c1C	10.2	2.4%	-8.2%	0.0%	?
O=C(Nc1ccnn1C1CCN(Cc2ccc(CO)o2)CC1)c1cccc(F)c1	-24.0	-1.9%	-5.4%	-3.5%	?
O=C(Nc1cccc(F)c1)c1ccc(-c2ccccc2Cl)o1	-28.6	0.0%	?	4.5%	16.4µM*
Brc1cccc(CNCCSc2nnnn2-c2ccccc2)c1	.	.	-27.1%	.	-16.6%
CCOC(=O)C1=C(CC)Nc2ccccc2N=C1NC(=O)c1ccc(OC)c(S(=O)(=O)N2CCOCC2)c1	-13.9	8.6%	?	1.3%	?
COc1ccc(-n2cc(C(=O)Nc3ccccc3C#N)c3ccccc3c2=O)cc1	.	.	-18.1%	.	?
CC(C)N1CCN(Cc2cccn2-c2nccs2)CC1CCO (stereo not given)	-6.5	2.0%	1.2%	-0.9%	3.8%
COc1ccccc1C(=O)c1nc2ccccc2n1C	9.7	10.7%	-16.2%	17.7%	7.9%
O=C(Nc1ccc(Cl)cc1)C1C2C=CC3(O2)C1C(=O)N(CCCN1CCCCC1)C3C(=O)NC1CCCCC1 (stereo not given)	7.9	6.0%	-18.8%	0.0%	0.7%
CC1CCc2c(sc3ncn(CC(=O)N=Nc4c(O)[nH]c5ccccc45)c(=O)c23)C1 (stereo not given)	10.2	-0.5%	?	-10.1%	-28.3%
NCC1O[C@@H](OC2C(N)C[C@H](N)[C@@H](O[C@H]3OC(CO)C(O)C(N)C3O)C2O)C(O)C(O)C1O (stereo not given in full)	.	.	18.0%	.	-2.6%
O=C(Nc1cc2c(cc1C(=O)c1ccccc1Br)OCCO2)c1cccc(Cl)c1	.	.	-0.8%	.	-11.7%
Cc1ccc(NC(=O)Cn2c(=O)n(CCC(=O)NCc3ccccc3Cl)c(=O)c3ccccc32)cc1	.	.	16.4µM*	.	20.6µM*
Cc1[nH]n(-c2ccc(Br)cc2)c(=O)c1/C=N/NC(=O)c1ccccc1	80.2	?	4.61µM*	?	2.91µM*
CC(C)(C)NC(=O)C12CCC(C)(c3nc4ccccc4nc31)C2(C)C (stereo not given)	20.9	-12.0%	11.2µM*	9.2%	22.4µM*
COc1ccc(Cn2ccnc2SCC(=O)Nc2cc(C(F)(F)F)ccc2Cl)cc1	.	.	-6.5%	.	-14.9%
CCOC(=O)c1c(Nc2cc(C)cc(C)c2)nnc(-c2ccccc2)c1-c1ccccc1	.	.	11.6µM*	.	14.6µM*
Cc1ccccc1NC(=O)COC(=O)c1ccc(S(=O)(=O)N2CCCC2)cc1	15.4	13.7%	13.5%	8.9%	26.7%
CCOc1ccc2ccccc2c1/C=N/NC(=O)c1ccncc1	1.3	12.2%	3.0%	12.7%	-21.9%
CCCCN(Cc1ccco1)C(=O)c1cc2c(s1)-c1c(C)cccc1OC2	.	.	?	.	23.1µM*
CCc1ccc(-n2nc(CO)c(C(=O)NC(C)c3ccc(Cl)cc3)n2)cc1 (stereo not given)	.	.	-28.0%	.	-14.9%
SMILES	IL1B secr inh	HT1080 IDH1KD tx	TDP1 cell CPT	HT1080-NT tox	DT40 TDP1 no CPT
COc1ccc(CCN2CC(C(=O)NCc3cccc4[nH]ccc34)CCC2=O)cc1 (stereo not given)	5.4	5.7%	?	0.0%	?
Cc1ccc(N(C(=O)c2snc(C(N)=O)c2N)C(C(=O)NCc2ccccc2)c2ccncc2)c(C)c1 (stereo not given)	-51.0*	-21.1%	?	-28.8%	?
C=CCSc1ncc(C(=O)OCC)c(N)n1	12.7	-12.5%	-5.3%	1.9%	2.3%
CCc1nc2ccc(C(=O)Nc3cccc(NS(C)(=O)=O)c3)cn2c1N(C)C(=O)c1cccc(OC)c1	-78.5*	15.7%	-9.5%	6.8%	1.8%
CC1(C)Oc2cc3oc(-c4cc(O)cc(O)c4)cc3cc2CC1O (stereo not given)	8.1	-22.5%	20.6µM*	-3.2%	?
CCc1ccc([C@@H]2C[C@H]3[C@@H](CN2S(=O)(=O)c2ccc(C)cc2)C(=O)C[C@@H](c2cccc(Cl)c2)N3S(=O)(=O)c2ccc(C)cc2)cc1	46.5	-5.6%	-19.3%	-9.4%	?
CN1CCN(CCc2nc3cc(NC(=O)COc4ccc([N+](=O)[O-])cc4)ccc3n2C)CC1	-19.5	1.0%	-0.6%	-0.8%	-7.5%
COc1ccc(NC(=O)CN2C(=O)c3cccnc3Sc3ccccc32)cc1OC	.	.	?	.	16.4µM*
Cc1cc(C)c2c(NC(=O)c3ccccc3Cl)c(C(=O)Nc3ccc(C)c(C)c3)sc2n1	.	.	8.2µM*	.	16.4µM*
CN(C)CC(c1ccccc1)c1ccccc1	.	9.6%	-2.4%	17.4%	-5.6%
Oc1ccccc1CC=NC1CCCCC1	9.6	14.3%	-9.0%	12.2%	-24.9%
Cc1ccc(Cl)cc1-n1nnc(-c2nc(-c3ccc4c(c3)OCO4)no2)c1C	.	.	?	.	20.6µM*
COc1ccc(CCNC(=O)CCn2c(=O)c3ccccc3n(Cc3ccccc3C)c2=O)cc1OC	.	.	14.6µM*	.	18.4µM*
CC(=O)Nc1cccc(NC(=O)COc2ccccc2C)c1	-5.1	-7.6%	11.6µM*	0.1%	-69.5%
Fc1ccc(Oc2nc(-c3ccccn3)nc3ccccc23)cc1	.	?	4.61µM*	-23.2%	5.8µM*
COc1cc([N+](=O)[O-])ccc1NC(=O)CSc1n[nH]c(C(C)C)n1	4.2	11.3%	6.2%	7.7%	2.1%
CCOC(=O)C1=CN(Cc2cccc(F)c2)S(=O)(=O)NC1c1ccc(F)c(Cl)c1 (stereo not given)	0.0	?	?	25.9µM*	?
NC(=O)NC(CC(=O)OCC(=O)Nc1nnc(-c2ccccc2)o1)c1ccc(Cl)cc1 (stereo not given)	0.1	-0.1%	2.5%	11.9%	3.4%
O=C(CN1CCN(S(=O)(=O)c2ccccc2)CC1)Nc1ccc(Cl)c([N+](=O)[O-])c1	-18.4	-13.9%	20.6µM*	-6.5%	23.1µM*
c1ccc(NC2=NCCN2CCCC2CCCCC2)cc1	-61.1*	-27.5%	16.4µM*	-27.1%	23.1µM*

Assay outcomes: PubChem, National Center for Advancing Translational Sciences (NCATS)
